# Results from PubChem BioAssay (Tox21).
# Inconclusive results are not listed. Values without a mark were called inactive. The source made the active and inactive calls. Calls come from the whole dose curve; as a rule, active = well fitted activation curve with a large enough effect in the signal ratio in the repeat runs, with a control signal flat (not every such curve was filed as active); inconclusive = weak or mixed curves; inactive = flat fitted curve, though single readings scatter; the % refers to the signal ratio.
# Test: qHTS assay for small molecule activators of the heat shock response signaling pathway (AID 743210)
# Settings: HeLa HSE-bla reporter, beta-lactamase ratio, 5 h; series mostly up to 62.6 µM; activation: at the top concentration
# Text: U.S. Tox21 Program National Center for Advancing Translational Sciences [NCATS] NIH Chemical Genomics Center [NCGC] U.S. Environmental Protection Agency [EPA] National Institutes of Environmental Health Sciences [NIEHS] National Toxicology Program [NTP] U.S. Food and Drug Administration [FDA] Tox21 Assay Overview: Various chemicals, environmental and physiological stress conditions may lead to the activation of heat shock response/ unfolded protein response (HSR/UPR). There are three heat shock transcription factors (HSFs) (HSF-1, -2, and -4) mediating transcriptional regulation of the human HSR. To identify the compounds that activate HSR signaling, HSE-bla HeLa cell line (Invitrogen, Carlsbad, CA, USA) containing a beta-lactamase reporter gene under the control of the heat shock response elements was used to screen the Tox21 10K compound library.
# Tox21 Assay Protocol Summary: The CellSensor HSE-bla HeLa cells (Invitrogen, Carlsbad, CA, USA) were dispensed at 1500 cells/6uL/well into 1536-well black wall/clear bottom plates using a Multidrop combi (Thermo Fisher Scientific, Waltham, MA) dispenser. After the assay plates were incubated at 37 C and 5% CO2 overnight, 23 nL of compounds dissolved in DMSO, positive controls or DMSO only was transferred to the assay plate by a Pintool station (Kalypsys, San Diego, CA). The plates were incubated at 37 C for 5 h. After 1 uL of LiveBLAzerTM B/G FRET substrate was added using a Flying Reagent Dispenser (Beckman Coulter, Indianapolis, IN, USA), the plates were incubated at room temperature for 2.5 h, and fluorescence intensity was measured by an Envision plate reader (PerkinElmer, Shelton, CT).
# % is set by controls: 0 for no effect and ±100 for the full control effect.
SMILES,outcome,activation
O=C(O)CC(O)C(=O)O (stereo not given),inactive,
Cn1c(=O)c2c(ncn2C)n(C)c1=O,inactive,
CCOC(N)=O,inactive,
COc1ccc(CN(CCN(C)C)c2ccccn2)cc1,inactive,
F[B-](F)(F)F,inactive,
Cc1ncc([N+](=O)[O-])n1C,inactive,
CCCCCCCC(=O)OCC(COC(=O)CCCCCCC)OC(=O)CCCCCCC,inactive,
O=C1NC(=O)C(c2ccccc2)(c2ccccc2)N1,inactive,
CC/C(=C(\c1ccccc1)c1ccc(OCCN(C)C)cc1)c1ccccc1,,-0.11% [at 81.1 µM]
Nc1ccc([N+](=O)[O-])cc1O,,1.68% [at 81.1 µM]
O=C1c2c(O)cccc2Cc2cccc(O)c21,inactive,
C=CCc1ccc(O)c(OC)c1,inactive,
CCN(CC)C(=O)c1cccc(C)c1,inactive,
CS(=O)(=O)OCCCCOS(C)(=O)=O,inactive,
C1=CC2C3C=CC(C3)C2C1 (stereo not given),,-3.6% [at 81.1 µM]
NC1CCCCC1,inactive,
Nc1c2c(nc3ccccc13)CCCC2,inactive,
CC12CCC(CC1)C(C)(C)O2,inactive,
COc1ccc(OC(F)(F)F)cc1CN[C@H]1CCCN[C@H]1c1ccccc1,,0.524%
CCCc1cc(=O)[nH]c(=S)[nH]1,inactive,

SMILES,outcome,activation
O=C(Nc1ncc([N+](=O)[O-])s1)c1cccs1,,-0.3%
COc1ccc2c(c1)c(CC(=O)O)c(C)n2C(=O)c1ccc(Cl)cc1,inactive,
CCCCCCc1ccc(O)cc1O,,1.5%
NS(=O)(=O)c1cc2c(cc1Cl)NCNS2(=O)=O,inactive,
CCCCC1(COC(=O)CCC(=O)O)C(=O)N(c2ccccc2)N(c2ccccc2)C1=O,inactive,
CCCCNC(=O)NS(=O)(=O)c1ccc(C)cc1,inactive,
Cc1cccc(C)c1,inactive,
CCc1nc(N)nc(N)c1-c1ccc(Cl)cc1,inactive,
C/C=C/C=C/C(=O)O,inactive,
CN(N=O)C(=O)N[C@@H]1[C@@H](O)[C@H](O)[C@@H](CO)O[C@@H]1O,inactive,
CCCCC(CC)C(=O)O (stereo not given),inactive,
NC(CO)(CO)CO,inactive,
COc1ccc(C(Cl)=C(c2ccc(OC)cc2)c2ccc(OC)cc2)cc1,inactive,
CN(C)C(=O)Nc1ccc(Cl)c(Cl)c1,inactive,
CN(C)CCOC(C)(c1ccccc1)c1ccccn1 (stereo not given),inactive,
Nc1ccc2c(c1)CN1C(=O)c3ccccc3C1=N2,,-0.891% [at 29.1 µM]
NC(=O)c1cccnc1,inactive,
CNNCc1ccc(C(=O)NC(C)C)cc1,inactive,
O=c1[nH]cc(F)c(=O)[nH]1,inactive,
Cc1ncc([N+](=O)[O-])n1CCO,inactive,
